# Data as given in PubChem BioAssay AID1159580 (chemical genetic matrix, 2015).
# Values joined by “and” are separate entries in the source; they are usually repeats but may differ in a detail not shown here. Equal entries are not always repeated. In all, about 5,500 compounds went through this assay and about 2,000 (36%) were called active. Another 18% or so got no clear call; they are omitted. The list shows a part of the results. Values without a mark were called inactive. Rule as the data show it: active = normalized growth mostly below about 0.91 (no sharp cut-off); inconclusive = no clear call, values can overlap the other calls; inactive = mostly above about 0.92.
# Experiment: chemical genetic growth profiling, strain panel (AID 1159580);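 also: tested at 20 µM; growth read once vehicle control cultures reached saturation at 30 °C; 1 = growth at the plate median or of vehicle wells; lower values mean less growth of the strain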
# Details: S. cerevisiae deletion strains, growth OD
smiles,measurement,setting,value
CN(C)CCc1c[nH]c2ccc(CS(=O)(=O)N3CCCC3)cc12,normalized growth,"locus YAL013W, strain DEP1, hits give low values",0.991
same,normalized growth,"locus YAL021C, strain ccr4, hits give low values",0.991
same,normalized growth,"locus YAL026C, strain drs2, hits give low values",0.976
same,normalized growth,"locus YAL030W, strain snc1, hits give low values",1.01
same,normalized growth,"locus YBL061C, strain skt5, hits give low values",1.01
same,normalized growth,"locus YBR009C, strain hhf1, hits give low values",0.925
same,normalized growth,"locus YBR021W, strain FUR4, hits give low values",1
same,normalized growth,"locus YBR023C, strain chs3, hits give low values",0.997
same,normalized growth,"locus YBR171W, strain sec66, hits give low values",1
same,normalized growth,"locus YBR229C, strain ROT2, hits give low values",0.995
same,normalized growth,"locus YBR231C, strain swc5, hits give low values",0.993
same,normalized growth,"locus YBR279W, strain paf1, hits give low values",0.986
same,normalized growth,"locus YCL011C, strain gbp2, hits give low values",0.982
same,normalized growth,"locus YCL016C, strain dcc1, hits give low values",1.02
same,normalized growth,"locus YCL029C, strain bik1, hits give low values",0.981
same,normalized growth,"locus YCL069W, strain vba3, hits give low values",0.977
same,normalized growth,"locus YCR088W, strain abp1, hits give low values",0.986
same,normalized growth,"locus YDL005C, strain med2, hits give low values",1.01
same,normalized growth,"locus YDL035C, strain GPR1, hits give low values",1.01
same,normalized growth,"locus YDL040C, strain nat1, hits give low values",0.99
same,normalized growth,"locus YDL074C, strain BRE1, hits give low values",1.05
same,normalized growth,"locus YDL101C, strain DUN1, hits give low values",0.987
same,normalized growth,"locus YDL134C, strain PPH21, hits give low values",0.99
same,normalized growth,"locus YDL185W, strain tfp1, hits give low values",0.979
same,normalized growth,"locus YDL192W, strain arf1, hits give low values",0.991
same,normalized growth,"locus YDR001C, strain nth1, hits give low values",0.98
same,normalized growth,"locus YDR069C, strain doa4, hits give low values",0.992
same,normalized growth,"locus YDR101C, strain arx1, hits give low values",0.986
same,normalized growth,"locus YDR137W, strain rgp1, hits give low values",0.986
same,normalized growth,"locus YDR150W, strain NUM1, hits give low values",0.999
same,normalized growth,"locus YDR159W, strain sac3, hits give low values",0.831 (active)
same,normalized growth,"locus YDR162C, strain NBP2, hits give low values",1.01
same,normalized growth,"locus YDR195W, strain ref2",0.937
same,normalized growth,"locus YDR297W, strain sur2, hits give low values",0.996
same,normalized growth,"locus YDR318W, strain mcm21, hits give low values",0.996
same,normalized growth,"locus YDR334W, strain swr1, hits give low values",0.949
same,normalized growth,"locus YDR335W, strain msn5, hits give low values",0.982
same,normalized growth,"locus YDR388W, hits give low values",0.988
same,normalized growth,"locus YDR392W, strain spt3, hits give low values",0.972
same,normalized growth,"locus YDR502C, strain sam2, hits give low values",0.989
same,normalized growth,"locus YEL003W, strain gim4, hits give low values",0.977
same,normalized growth,"locus YEL037C, strain rad23, hits give low values",0.976
same,normalized growth,"locus YEL061C, strain CIN8 (second series), hits give low values",0.958
same,normalized growth,"locus YEL061C, strain CIN8, hits give low values",1
same,normalized growth,"locus YER015W, strain faa2, hits give low values",0.993
same,normalized growth,"locus YER016W, strain bim1, hits give low values",1.05
same,normalized growth,"locus YER110C, hits give low values",0.99
same,normalized growth,"locus YER111C, strain swi4, hits give low values",0.998
same,normalized growth,"locus YER155C, strain BEM2 (second series), hits give low values",1.02
same,normalized growth,"locus YER155C, strain BEM2, hits give low values",1.02
same,normalized growth,"locus YER167W, strain BCK2, hits give low values",0.992
same,normalized growth,"locus YFR010W, strain ubp6, hits give low values",0.947
same,normalized growth,"locus YGL078C, strain dbp3, hits give low values",0.985
same,normalized growth,"locus YGL086W, strain mad1, hits give low values",0.988
same,normalized growth,"locus YGL167C, strain pmr1, hits give low values",0.983
same,normalized growth,"locus YGL173C, strain kem1, hits give low values",0.958
same,normalized growth,"locus YGL227W, strain vid30, hits give low values",0.966
same,normalized growth,"locus YGL240W, strain doc1, hits give low values",0.926
same,normalized growth,"locus YGL248W, strain PDE1, hits give low values",0.993
same,normalized growth,"locus YGL253W, strain hxk2, hits give low values",1
same,normalized growth,"locus YGR078C, strain PAC10, hits give low values",1.01
same,normalized growth,"locus YGR135W, strain pre9, hits give low values",0.999
same,normalized growth,"locus YGR229C, strain SMI1, hits give low values",1.01
same,normalized growth,"locus YGR252W, strain gcn5, hits give low values",1.03
same,normalized growth,"locus YHR013C, strain ard1, hits give low values",1.02
same,normalized growth,"locus YHR027C, strain rpn1, hits give low values",0.984
same,normalized growth,"locus YHR030C, strain SLT2, hits give low values",0.995 and 0.96
same,normalized growth,"locus YHR079C, strain IRE1 (second series), hits give low values",0.981
same,normalized growth,"locus YHR079C, strain IRE1, hits give low values",0.984
same,normalized growth,"locus YHR094C, strain hxt1, hits give low values",0.987
same,normalized growth,"locus YHR129C, strain ARP1, hits give low values",0.981
same,normalized growth,"locus YHR142W, strain chs7, hits give low values",0.976
same,normalized growth,"locus YHR200W, strain rpn10, hits give low values",0.991
same,normalized growth,"locus YIL066C, strain RNR3, hits give low values",0.998
same,normalized growth,"locus YIL073C, strain SPO22, hits give low values",0.999
same,normalized growth,"locus YIL125W, strain kgd1, hits give low values",0.994
same,normalized growth,"locus YIR030C, strain dcg1, hits give low values",0.983
same,normalized growth,"locus YJL092W, strain hpr5, hits give low values",0.99
same,normalized growth,"locus YJL095W, strain BCK1 (second series), hits give low values",0.991
same,normalized growth,"locus YJL095W, strain BCK1, hits give low values",0.984 and 0.977
same,normalized growth,"locus YJL115W, strain asf1, hits give low values",0.987
same,normalized growth,"locus YJL129C, strain trk1, hits give low values",0.994
same,normalized growth,"locus YJL134W, strain LCB3, hits give low values",0.991
same,normalized growth,"locus YJL154C, strain vps35, hits give low values",0.978
same,normalized growth,"locus YJL164C, strain tpk1, hits give low values",0.99
same,normalized growth,"locus YJL166W, strain qcr8, hits give low values",0.986
same,normalized growth,"locus YJL168C, strain set2, hits give low values",0.987
same,normalized growth,"locus YJL187C, strain SWE1 (second series), hits give low values",0.986
same,normalized growth,"locus YJL187C, strain SWE1, hits give low values",1.01
same,normalized growth,"locus YJR043C, strain POL32, hits give low values",0.994
same,normalized growth,"locus YJR066W, strain TOR1, hits give low values",0.925
